Screens as filed in PubChem BioAssay.
Shown are actives, neighbours in structure and some others; about 17% of the full set was active somewhere.
HepG2 viability = counter-screen for TGF-b inhibitors: cytotoxicity in HepG2 cells; AID 588856; HepG2 CAGA-GFP viability, ATP luminescence, 18 h; 0.76% of 410,000 active; Potency, µM (highest dose often 46.1 µM), for the others: at the highest dose activity change, negative = cytotoxicity, hits mostly cytotoxic
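HepG2 CAGA-GFP cells (1000/well, DMEM with 1% FBS) received compound, then TGF-beta at 500 pg/mL final, and were incubated 18 hours at 37 degrees C. Viability was read by CellTiter-Glo luminescence. Media-only wells were set as complete cell-killing and DMSO as no toxicity.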
TGFb inhibitor = inhibitors of TGF-b signaling; 1.2% of 410,000 active; HepG2 CAGA-GFP TGF-b/SMAD3 reporter, GFP fluorescence, 18 h; TGF-beta stimulated, 500 pg/mL final; Potency, µM (highest dose often 46.1 µM), without a hit: top-dose activity, negative = inhibition, hits mostly inhibitors; further: on the % scale 0 is the no-effect control and ±100 the full control effect; nearly all actives have a fitted effect of over 65% in size
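Inhibition of TGF-beta-driven CAGA-GFP reporter expression in HEPG2 cells is measured by cellular GFP fluorescence after 18 h stimulation with 500 pg/mL recombinant TGF-beta in 1% FBS medium at 37 degrees C.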
HT1080NT lethal = kills 2HG-producing HT-1080-NT fibrosarcoma cells | HT-1080-NT fibrosarcoma viability, CellTiter-Glo ATP luminescence, 48 h | Potency, µM (highest dose often 46.1 µM), inactives show at the highest dose activity, negative = less viability, most hits filed as cytotoxic | 1.6% of 360,000 active | AID 686970;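 further: NT is the 2HG producing partner of a matched IDH1 knockdown line; 0% = DMSO-treated cells and -100% = media-only wells without cells; nearly all actives have a fitted effect of over 55% in size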
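Fibrosarcoma NT cells, 750 per well in 5% FBS RPMI, were exposed to compound for 48 hours. Viability: CellTiter-Glo luminescence.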
HT1080 IDH1KD tx = kills HT-1080 cells with IDH1 knockdown | HT-1080 IDH1 knockdown viability, ATP luminescence, 48 h | Potency, µM (doses to about 46.1 µM), without a hit: at the highest dose activity, negative = toxicity, usual class: cytotoxic | 2% of 360,000 active | AID 686971;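 further: 0% = DMSO wells and -100% = cell-free medium wells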
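After a 2 h attachment period, IDH1KD HT-1080 cells took pin-transferred compound for 48 h at 37 °C; ATP-based luminescence after 10 min room-temperature reagent incubation reported viability.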
DT40 TDP1 no CPT = qHTS for Inhibitors of human tyrosyl-DNA phosphodiesterase 1 (TDP1): qHTS in cells in absence of CPT; DT40 Tdp1-/- hTDP1 cells, no CPT, ATP luminescence, 48 h; Potency, µM (titrated, usually from 46.2 µM), for the others: at the top dose activity change, negative = growth inhibition, actives largely listed as inhibitors; AID 686978, 2013; 15% of 420,000 active; further: on the % scale 0 is the no-effect control and ±100 the full control effect; nearly all actives have a fitted effect of over 55% in size
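Luminescent ATP content (CellTiter-Glo) served as the growth readout. Knockout chicken DT40 cells expressing human TDP1 were exposed to compounds without camptothecin for a minimum 48 hr at 37 °C.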
TDP1 cell CPT = growth inhibition of DT40 Tdp1-/-;hTDP1 cells with camptothecin (screen for TDP1 inhibitors). AID 686979. Potency, µM (highest dose often 46.2 µM), inactives show at the top dose activity change, negative = growth inhibition, actives largely listed as inhibitors. chicken DT40 Tdp1-/-;hTDP1 cells + 20 nM CPT, ATP luminescence, 48 h. 12% of 420,000 active; further: on the % scale 0 is the no-effect control and ±100 the full control effect; nearly all actives have a fitted effect of over 55% in size
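Chicken DT40 Tdp1-/- cells complemented with human TDP1, 400 cells/well, exposed to compounds plus 20 nM camptothecin for at least 48 h at 37 C; viability read as ATP content by CellTiter-Glo luminescence.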
The depositor's hits bear a star; ? = inconclusive; nt = not tested or not shown; [ ] = another dose, or the depositor's remark. The call rests on the fitted dose curve; in most records, active means well fitted curve in the direction sought with a large enough effect; inconclusive means small, poorly fitted or top-dose-only effect, or another doubt; inactive means no such curve, though single readings can be large; an effect the other way counts as inactive or inconclusive. Potency means the concentration at half of the fitted maximal effect.

SMILES | HepG2 viability | TGFb inhibitor | HT1080NT lethal | HT1080 IDH1KD tx | DT40 TDP1 no CPT | TDP1 cell CPT
CCN1CCN(S(=O)(=O)c2c(C)[nH]c(C)c2C(=O)N2CCCCC2)CC1 | -2% | 8% | -1% | 6% | 12% | -6%
CCCOc1ccc(C(=O)CCC(=O)OCC(=O)N(CC)c2c(N)n(Cc3ccccc3)c(=O)[nH]c2=O)cc1 | -5% | -3% | -1% | 0% | ? | -12%
CCN1C(=O)[C@@H]2[C@@H](c3ccc(-c4ccc(F)cc4)c(OC)c3)N3CCC[C@@]3(C(=O)OC)[C@@H]2C1=O | -32% | -27% | -7% | 2% | ? | 23µM*
Cc1cccc(-n2c(C)nc3c(cnn3-c3ccc(F)cc3)c2=O)c1 | -21% | -10% | -15% | -17% | 9.2µM* | 18µM*
COc1ccc(S(=O)(=O)N2CCC3(CC2)OCCN3S(=O)(=O)c2c(C)cc(C)cc2C)cc1 | -2% | 3% | -2% | -11% | 8.2µM* | 13µM*
Cc1nc2ccc(C(=O)NCCCn3ccnc3)cn2c1N(C)CC1CCCCC1 | -35% | -20% | -28% | -30% | ? | ?
Cc1cc(N2CCC(C(=O)N3CCN(c4cccc(C)c4C)CC3)CC2)n2ncnc2n1 | -11% | -27% | -3% | -6% | 21µM* | ?
COc1ccc(-c2nc(C#N)c(N3CCCCCC3)o2)cc1 | -5% | -16% | 0% | -18% | 18µM* | 18µM*
CCCCn1c(Oc2ccc(C(=O)OC)cc2)nc2c1c(=O)n(C)c(=O)n2C | -36% | -7% | -11% | 5% | 11µM* | 16µM*
CN(C)C(CNC(C(=O)Nc1ccc([N+](=O)[O-])cc1Br)c1ccccc1)c1ccccc1 (configuration not stated) | -4% | -12% | 23µM* | 23µM* | ? | ?
O=C(COc1ccccc1)Nc1cccc(-c2cn3cccnc3n2)c1 | 3% | 7% | 8% | 11% | ? | 21µM*
CCCN(CCC)C[C@@H]1CCCCN1CCNC(=O)N1c2ccccc2C(=O)Nc2cccnc21 | nt | nt | nt | nt | -5% | -8%
CCCCn1c(N)c(N(CCC(C)C)C(=O)C2CC(=O)N(CCc3ccc(OC)c(OC)c3)C2)c(=O)[nH]c1=O (configuration not stated) | -11% | 2% | 21% | 13% | -6% | 0%
C/C(=N/NC(=O)c1cnccn1)c1ccncc1 | 11% | 17% | 11% | -10% | -12% | 11%
CC(=O)c1cccc(-c2ccnc3c2CC(C(=O)NCCC(F)(F)F)O3)c1 (configuration not stated) | 2% | 8% | ? | 21µM* | ? | ?
CC(=O)Nc1ccc2c3c(cccc13)CC2 | -13% | -1% | -5% | -5% | -20% | -46%
CC(C)(C)c1ccc(S(=O)(=O)N2CCN(CCC#N)CC2)cc1 | -1% | 8% | -3% | 1% | -17% | -11%
CC(=O)N1c2ccc(S(=O)(=O)NCC3CCC(C(=O)Nc4ccc(C)cc4)CC3)cc2CC1C (configuration not stated) | -15% | -5% | nt | nt | ? | ?
CCOc1ccc(N2CC(NS(=O)(=O)c3cccs3)CC2=O)cc1 (configuration not stated) | -6% | -28% | -1% | -5% | -20% | -8%
Cc1ccc2c(c1)c(N=NC(N)=S)c(O)n2Cc1ccccc1 | -20% | 5% | 1% | 2% | 3.3µM* | 4.1µM*
Cc1nc(Nc2cccc(O)c2)c2c3c(sc2n1)CCC3 | -16% | -13% | ? | -26% | 21µM* | 18µM*
COc1ccc(NC(=O)CSC2=Nc3ccccc3C3=NC(CCC(=O)NCCc4ccccc4)C(=O)N23)c(OC)c1 (configuration not stated) | -8% | 0% | nt | nt | 8.2µM* | 23µM*
COc1ccc(CC(N)c2csc(Nc3ccc(C(=O)c4ccccc4)cc3)n2)cc1 (configuration not stated) | -112% | ? | ? | ? | 9.2µM* | 12µM*
CCOC(=O)C1=C(COC(=O)Cc2ccccc2)NC(=O)NC1C (configuration not stated) | 1% | -5% | 7% | 2% | 3% | -5%
Cc1cc(NC(=O)/C=C/C(=O)N(CC(=O)NC2CCCC2)c2cccc3ccccc23)no1 | -1% | -10% | 11% | 15% | -3% | -4%
SMILES | HepG2 viability | TGFb inhibitor | HT1080NT lethal | HT1080 IDH1KD tx | DT40 TDP1 no CPT | TDP1 cell CPT
Cc1cc(=O)c2cc(Br)ccc2[nH]1 | -30% | 6% | -4% | -27% | 6.5µM* | 6.5µM*
COc1cc(OC)cc(-c2nc3nc(C)c(CCC(=O)Nc4ccc(F)cc4F)c(C)n3n2)c1 | -25% | -25% | nt | nt | 13µM* | ?
Cc1ccc(NC(=O)[C@@H]2O[C@H](CO)[C@H](O)[C@H](O)[C@H]2O)cc1C(F)(F)F | 2% | 13% | ? | 1% | -1% | -2%
CC(=O)Nc1cccc(NC(=O)CN2C(=O)CCSc3ccccc32)c1 | -3% | 25% | nt | nt | nt | nt
COc1ccccc1NC(=S)NN=C(C)c1ccccn1 | -17% | ? | -15% | ? | 0.15µM* | 0.013µM*
CCc1nc2ccccc2c(C(=O)OCC(=O)Nc2ccc(S(=O)(=O)N3CCOCC3)cc2)c1C | -3% | ? | ? | ? | ? | 14µM*
CC1(C)Cc2nc3oc4c(N(CCO)Cc5ccccc5)ncnc4c3cc2CO1 | -22% | -1% | -19% | -6% | 21µM* | 21µM*
CCc1cc(CNC(=O)C2CCC(=O)N(Cc3cccc(F)c3)C2)on1 (configuration not stated) | -14% | -11% | 16% | 9% | 14% | -7%
CCOC(=O)CCc1c(C)c2ccc(OCc3cc([N+](=O)[O-])ccc3OC)cc2oc1=O | -3% | -4% | 10% | 20% | 23µM* | 26µM*
CC(Sc1nc2ccccc2c(=O)n1C)C(=O)N(C)C1CCCCC1 (configuration not stated) | -14% | -23% | -20% | ? | 7.3µM* | 10µM*
COc1ccc(C(=O)N2CCN(c3nc4ccccc4o3)CC2)cc1OC | -22% | -15% | ? | -1% | 21µM* | 16µM*
